Experimental findings from PubChem BioAssay (NCATS) are described below.

Results filed as inconclusive are left out. Calls of active or inactive are those of the source. The call rests on the fitted dose curve; in most records, active means well fitted inhibition curve with a large enough effect; inconclusive means small, poorly fitted or top-dose-only effect; inactive means flat fitted curve, though single readings scatter. Numbered stars: 1 amine (or outer) side, 2 acyl side, 3 side chain; on linkers, the order of the positions; unused ones are H or OH. Bridge positions count the residues as written; N and C are the ends. Square brackets hold non-standard residues; d marks the D form. Peptide text beside a SMILES is read from it. I, II: the chains in the order shown. Actinocin(9to1) = Cc1c2oc3c(C)ccc(C(=O)[*:1])c3nc-2c(C(=O)[*:2])c(N)c1=O; NMeV = CN[C@H](C(=O)O)C(C)C; Sar = CNCC(=O)O

Common to all, as to assay: qHTS profiling for inhibitors of Plasmodium falciparum proliferation (AID 504749); further: nearly all actives have a fitted effect of over 60% in size
Common to all, as to settings: P. falciparum in erythrocytes, SYBR Green DNA, 72 h; series mostly up to 28.7 µM

For one experiment, the system named is N140. Summed up: (§1)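 P. falciparum-infected erythrocytes (0.3% parasitemia, 2.5% hematocrit final) were exposed to compounds for 72 h at 37 C in 5% CO2, then lysed with SYBR Green buffer overnight at room temperature; parasite DNA fluorescence was normalized to artemisinin and DMSO controls.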
The test system of the next experiment is P93_24. The gist of the method:
as §1

The subject of a further experiment is P94_40. Summed up: as §1
The test system of another experiment is PAD. Summed up: as §1
Another experiment concerns PC15. The gist of the method:
as §1

The test system of another experiment is PC26. Summed up: as §1
For a further experiment, the system named is SC27B. The gist of the method:
as §1

A further experiment has as its system TAB109. The gist of the method:
as §1

The next experiment relates to TAB113. The gist of the method:
as §1

The subject of another experiment is PC49. Summed up:
as §1
Potency means the concentration at half of the fitted maximal effect.

Turning to `CC(=O)N(O)CCCCCNC(=O)CCC(=O)N(O)CCCCCNC(=O)CCC(=O)N(O)CCCCCN`, the Potency result in the experiment on N140, in the experiment on P93_24, with P94_40, in the experiment on PAD, with PC15 and in the experiment with PC26 was “inactive” throughout. Further, the Potency entry in the experiment with SC27B, in the experiment with TAB109 and with TAB113 was “inactive” throughout.
As to `CCN(CC)C(=O)/C(C#N)=C/c1cc(O)c(O)c([N+](=O)[O-])c1`, the Potency result in the experiment with N140, in the experiment with P93_24, in the experiment with P94_40, in the experiment with PAD, in the experiment with PC15 and with PC26 was “inactive” throughout. Moreover, the Potency entry in the experiment on PC49, with SC27B, in the experiment on TAB109 and in the experiment with TAB113 was “inactive” each time.
`CC(C)(C(=O)c1cccnc1)c1cccnc1`: the Potency result in the experiment on N140, in the experiment on P93_24, with P94_40, in the experiment on PAD, with PC15 and with PC26 was “inactive” each time. For the same molecule, the Potency result with SC27B, in the experiment with TAB109 and with TAB113 was “inactive” each time.
For the molecule `COc1cccc(CCc2ccccc2OCC(CN(C)C)OC(=O)CCC(=O)O)c1` (stereo not given), the Potency is 2.82 µM (active) in the experiment with N140; 4.47 µM (active) in the experiment with P93_24; 4.47 µM (active) in the experiment on P94_40; 3.55 µM (active) in the experiment on PAD; 5.01 µM (active) in the experiment with PC15; 3.79 µM (active) with PC26. In addition, the Potency in the experiment with PC49 is 3.16 µM (active); in the experiment with SC27B it was 5.01 µM (active); in the experiment on TAB109 it was 4.47 µM (active); with TAB113, 5.62 µM (active).
In the case of `Cc1cc(=O)n(-c2ccccc2)n1C`, the Potency result in the experiment on N140, with P93_24, in the experiment with P94_40, in the experiment with PAD, with PC15 and in the experiment on PC26 was “inactive” each time. For the same molecule, the Potency result with PC49, with SC27B, with TAB109 and in the experiment with TAB113 was “inactive” throughout.
Take `Cc1c2oc3c(C)ccc(C(=O)N[C@@H]4C(=O)N[C@H](C(C)C)C(=O)N5CCC[C@H]5C(=O)N(C)CC(=O)N(C)[C@@H](C(C)C)C(=O)O[C@@H]4C)c3nc-2c(C(=O)N[C@@H]2C(=O)N[C@H](C(C)C)C(=O)N3CCC[C@H]3C(=O)N(C)CC(=O)N(C)[C@@H](C(C)C)C(=O)O[C@@H]2C)c(N)c1=O` (I: T[dV]P[Sar][NMeV] / II: T[dV]P[Sar][NMeV]; ester I:1-I:C, II:1-II:C; linker I:N-II:N via Actinocin(9to1)): the Potency is 0.0035 µM (active) with N140; 0.005 µM (active) in the experiment on P93_24; 0.0045 µM (active) in the experiment with P94_40; 0.005 µM (active) in the experiment with PAD; 0.0112 µM (active) in the experiment on PC15; 0.0054 µM (active) in the experiment on PC26. In addition, the Potency in the experiment on SC27B is 0.0063 µM (active); with TAB109, 0.004 µM (active); in the experiment with TAB113 it was 0.0063 µM (active).
As to `O=C(O)CCCCC(=O)O`, the Potency entry with N140, in the experiment with P93_24, in the experiment on P94_40, in the experiment on PAD, in the experiment with PC15 and in the experiment on PC26 was “inactive” each time. The Potency result in the experiment on PC49, with SC27B, in the experiment with TAB109 and in the experiment on TAB113 was “inactive” each time.
Take `c1ccc(-c2ccc(C(c3ccccc3)n3ccnc3)cc2)cc1` (stereo not given): the Potency was 7.08 µM (active) in the experiment on N140; 3.16 µM (active) in the experiment on P93_24; 11.2 µM (active) in the experiment on P94_40; 7.94 µM (active) in the experiment on PAD; 11.2 µM (active) with PC15; 12 µM (active) with PC26. For the same molecule, the Potency in the experiment with SC27B was 6.31 µM (active); in the experiment with TAB109 it was 8.91 µM (active); with TAB113, 11.2 µM (active).
On to `C[C@H]1C[C@H]2[C@@H]3CCC4=CC(=O)C=C[C@]4(C)[C@@]3(Cl)[C@@H](O)C[C@]2(C)[C@@]1(O)C(=O)CO`, for which the Potency result with N140, in the experiment on P93_24, with P94_40, in the experiment on PAD, in the experiment with PC15 and in the experiment on PC26 was “inactive” throughout. The Potency entry in the experiment on PC49, in the experiment on SC27B, in the experiment with TAB109 and in the experiment on TAB113 was “inactive” in each case.
Regarding `C[C@]12CC[C@@H]3c4ccc(O)cc4CC[C@H]3[C@@H]1CC[C@@H]2O`, the Potency entry in the experiment on N140, in the experiment on P93_24, with P94_40, in the experiment with PAD, in the experiment on PC15 and in the experiment with PC26 was “inactive” throughout. Moreover, the Potency result with PC49, with SC27B, in the experiment with TAB109 and in the experiment on TAB113 was “inactive” throughout.
Consider `COc1cc2c(cc1OC)C(=O)C(CC1CCN(Cc3ccccc3)CC1)C2` (stereo not given), for which the Potency entry in the experiment on N140, with P93_24, in the experiment with P94_40, in the experiment with PAD, in the experiment on PC15 and in the experiment with PC26 was “inactive” throughout. Also, the Potency entry with PC49, with SC27B, in the experiment with TAB109 and in the experiment with TAB113 was “inactive” each time.
For the molecule `CN=C(NC#N)NCCSCc1csc(N=C(N)N)n1`, the Potency entry in the experiment with N140, in the experiment on P93_24, with P94_40, with PAD, in the experiment on PC15 and in the experiment on PC26 was “inactive” each time. Further, the Potency entry with PC49, in the experiment with SC27B and with TAB113 was “inactive” throughout.
`Cc1cc(O)c(C(C)C)cc1Cl`: the Potency entry with N140, in the experiment on P93_24, in the experiment with P94_40, in the experiment on PAD, in the experiment with PC15 and with PC26 was “inactive” in each case. Also, the Potency entry with PC49, in the experiment on SC27B, with TAB109 and in the experiment with TAB113 was “inactive” in each case.
Take `Cc1c(F)c(N2CCNC(C)C2)cc2c1c(=O)c(C(=O)O)cn2C1CC1` (stereo not given): the Potency entry in the experiment on N140, with P93_24, in the experiment on P94_40, in the experiment with PAD, with PC15 and in the experiment with PC26 was “inactive” each time. The Potency entry with PC49, with SC27B, in the experiment on TAB109 and in the experiment on TAB113 was “inactive” each time.
